Assay [1] in a line: anti-His antibody binders, primary screen, artefact control for SMM control protein annotation, biochemical, small-molecule microarray, 635 nm fluorescence (AID 1128).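 Note: score merges feature fluorescence with signal-to-noise for each printed compound spot.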 Conditions: anti-His Alexa647 antibody binding, higher = more signal.
For assay [2], the system named is Human papillomavirus type 1a E7 protein (residues 1-88). Briefly: HPV1a E7 small-molecule binders, primary screen, biochemical, small-molecule microarray, residues 1-88, 635 nm (AID 1129). Conditions: small-molecule microarray binding, fluorescence 635 nm; higher = more signal.
The target in assay [3] is Focal adhesion kinase 1 (Homo sapiens) (UniProt Q05397). Briefly: small-molecule microarray binders of FAK, primary screen, biochemical, 635/667 nm fluorescence, BSA, DTT (AID 1130).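 Note: composite of spot emission at 667 nm and signal to noise over triplicate slides.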 Conditions: PTK2 binding, 635 nm fluorescence, higher = more signal.
The test system of assay [4] is Fibrinogen (Alexa647-labelled). The assay can be described thus: fibrinogen binders on compound microarrays, profiling panel, artefact control for SMM control-protein annotation, biochemical, small-molecule microarray, 635/667 nm fluorescence (AID 1131).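 Note: z-score merges 667 nm fluorescence with per-spot signal-to-noise over triplicate slides.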 The following applies: fibrinogen-A647 binding fluorescence, higher = more signal.
Assay [5] deals with Follistatin (Homo sapiens) (UniProt P19883). Briefly: follistatin binders on small-molecule microarrays, primary screen, biochemical, small-molecule microarray, 635/667 nm fluorescence (AID 1132). The following applies: FST binding, 635 nm fluorescence, higher = more signal.
Assay [6] addresses Fibroblast growth factor 2 (Homo sapiens) (UniProt P09038). The assay can be described thus: FGF2 binders on small-molecule microarrays, primary screen, biochemical, small-molecule microarray, 635/667 nm fluorescence (AID 1133). The following applies: small-molecule microarray binding, FGF2, fluorescence 635/667; higher = more signal.
Assay [7] is described as follows: mitochondrial membrane potential change in A549 cells, profiling panel, cell-based, JC-1 fluorescence, basal, 24 h, 100 nL (AID 1138).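 Note: A549 lung adenocarcinoma cells under basal conditions with no added stimulus; test concentration not given here.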 Conditions: higher = more signal.
A further assay deals with Lefty1. The assay can be described thus: Lefty1 binders on small-molecule microarrays, primary screen, biochemical, small-molecule microarray, 635/667 nm fluorescence (AID 1139). Conditions: small-molecule microarray binding, fluorescence 635/667; higher = more signal.
The test system of assay [8] is wheat germ agglutinin (Triticum aestivum), Alexa647-labelled. The assay can be described thus: wheat germ agglutinin binders on compound microarrays, profiling panel, artefact control for SMM control-protein annotation, biochemical, small-molecule microarray, 635/667 nm fluorescence (AID 1140).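 Note: score merges 667 nm feature emission with signal to noise over triplicate slides.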 The following applies: WGA-A647 binding, 635 nm fluorescence, higher = more signal.

Assay [9] addresses Luciferin 4-monooxygenase (Photinus pyralis) (UniProt P08659). The assay can be described thus: firefly luciferase enzyme inhibitors, primary screen, biochemical, luminescence, purified enzyme, 2006 set (AID 1141).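 Note: cell-free assay with purified firefly luciferase at 100 ng per well in PBS; test concentration not given here.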 Conditions: SteadyGlo luminescence, 30 min, higher = more signal, called active from +8 up or from −8 down.
The test system of assay [10] is Wnt5a (protein binding on small-molecule microarray). The assay can be described thus: Wnt5a binders on small-molecule microarray, primary screen, biophysical, 635/667 nm fluorescence (AID 1142).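 Note: fluorescence read at 667 nm with signal to noise per printed feature.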 The following applies: 635 nm fluorescence, higher = more signal.
Assay [11] is described as follows: cell viability in Huh7 cells, primary screen, cytotoxicity control for HCV replication inhibitor project, CellTiter-Glo luminescence, basal, 48 h (AID 1143).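 Note: Huh7 hepatoma cells carrying a hepatitis C replication reporter with no stimulus; test concentration not given here.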 Conditions: Huh7 HCV replicon, higher = more signal, called active from +8 up or from −8 down. A general note: Cellular ATP, detected with luciferase, serves as a proxy for viable cell number.
Assay [12] can be described thus: P. aeruginosa biofilm formation inhibitors, primary screen, PAO1 strain, BacTiter-Glo luminescence, LB-PBS (AID 1144). The following applies: 12 h, higher = more signal.
The nature of assay [13]: CREB reporter modulators without forskolin, primary screen, cell-based, PC12, CRE-LacZ reporter, unstimulated (AID 1145). The following applies: no forskolin, luminescence, 4.5 h, higher = more signal, called active from +8 up or from −8 down.
Assay [14] is described as follows: CREB reporter modulators under forskolin, primary screen, cell-based, PC12, CRE-LacZ reporter, forskolin-stimulated (AID 1146).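 Note: PC12 cells with 6xCRE LacZ reporter stimulated by forskolin 10 µM; beta-galactosidase reporter signal reflecting CREB driven transcription.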 Conditions: luminescence, 4.5 h, higher = more signal, called active from +8 up or from −8 down.
The target of assay [15] is Streptavidin (Streptomyces avidinii) (UniProt P22629). Briefly: streptavidin binders on small-molecule microarray, primary screen, artefact control for SMM compound annotation, biophysical, 635/667 nm fluorescence (AID 1147).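 Note: signal reflects streptavidin binding to arrayed compounds as a control protein.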 The following applies: streptavidin binding, higher = more signal.
Assay [16] can be described thus: small-molecule binders of probe aInhba, primary screen, biochemical, small-molecule microarray, 635/667 nm fluorescence (AID 1148).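 Note: score merges 667nm spot fluorescence with signal-to-noise for antibody binding to printed compounds.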 The following applies: higher = more signal.
Assay [17] has as its target Torsin-1A (Homo sapiens) (UniProt O14656). Briefly: torsin A binders from cell lysate, primary screen, small-molecule microarray, wild-type, 635/667 nm (AID 1149). Conditions: COS7 hTOR1A-WT lysate, 635 nm fluorescence, higher = more signal.
Assay [18] shares this target. The assay can be described thus: small-molecule binders of mutant TOR1A in lysate, primary screen, cell lysate, small-molecule microarray, COS7 lysate, 635/667 nm fluorescence (AID 1150).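 Note: score pools 667 nm emission and signal to noise measuring lysate protein binding.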 Conditions: COS7 hTOR1A mutant lysate, 635 nm fluorescence, higher = more signal.
Assay [19] deals with Sonic hedgehog protein (Shh). The assay can be described thus: small-molecule binders of Shh protein, primary screen, biochemical, small-molecule microarray, 635/667 nm fluorescence (AID 1151).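 Note: Shh protein binding to compounds spotted on small-molecule microarray slides; score combines spot fluorescence intensity with signal-to-noise across triplicate slides.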 The following applies: small-molecule microarray binding, 635 nm fluorescence; higher = more signal.

Calls of active or inactive are those of the source. Unless noted, the rule behind the calls is not given here.

From PubChem BioAssay come the findings set out here.

Fibroblast growth factor 2 (Homo sapiens), sequence (P09038 whole entry, looked up): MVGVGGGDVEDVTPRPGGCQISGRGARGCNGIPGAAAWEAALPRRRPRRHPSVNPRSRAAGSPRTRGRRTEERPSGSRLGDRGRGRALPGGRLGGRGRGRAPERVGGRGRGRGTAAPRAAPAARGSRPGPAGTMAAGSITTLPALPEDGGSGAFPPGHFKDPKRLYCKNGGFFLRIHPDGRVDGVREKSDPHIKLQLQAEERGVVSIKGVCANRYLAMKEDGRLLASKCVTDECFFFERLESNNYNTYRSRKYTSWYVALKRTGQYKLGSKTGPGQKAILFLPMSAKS
Torsin-1A (Homo sapiens), sequence (O14656 whole entry, looked up): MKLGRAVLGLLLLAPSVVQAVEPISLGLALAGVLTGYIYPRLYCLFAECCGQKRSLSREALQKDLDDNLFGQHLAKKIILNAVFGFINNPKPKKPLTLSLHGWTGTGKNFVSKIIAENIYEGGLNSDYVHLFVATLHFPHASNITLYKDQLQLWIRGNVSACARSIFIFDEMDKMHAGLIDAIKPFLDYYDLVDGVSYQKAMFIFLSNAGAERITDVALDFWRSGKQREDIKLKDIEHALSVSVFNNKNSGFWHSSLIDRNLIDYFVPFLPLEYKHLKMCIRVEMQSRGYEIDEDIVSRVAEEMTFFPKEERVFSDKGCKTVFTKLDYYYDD
Streptavidin (Streptomyces avidinii), sequence (P22629 whole entry, looked up): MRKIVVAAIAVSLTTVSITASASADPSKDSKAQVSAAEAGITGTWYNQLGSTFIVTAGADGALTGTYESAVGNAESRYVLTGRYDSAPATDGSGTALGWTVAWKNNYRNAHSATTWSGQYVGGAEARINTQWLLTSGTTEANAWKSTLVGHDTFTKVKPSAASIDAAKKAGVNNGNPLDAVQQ
Luciferin 4-monooxygenase (Photinus pyralis), sequence (P08659 whole entry, looked up): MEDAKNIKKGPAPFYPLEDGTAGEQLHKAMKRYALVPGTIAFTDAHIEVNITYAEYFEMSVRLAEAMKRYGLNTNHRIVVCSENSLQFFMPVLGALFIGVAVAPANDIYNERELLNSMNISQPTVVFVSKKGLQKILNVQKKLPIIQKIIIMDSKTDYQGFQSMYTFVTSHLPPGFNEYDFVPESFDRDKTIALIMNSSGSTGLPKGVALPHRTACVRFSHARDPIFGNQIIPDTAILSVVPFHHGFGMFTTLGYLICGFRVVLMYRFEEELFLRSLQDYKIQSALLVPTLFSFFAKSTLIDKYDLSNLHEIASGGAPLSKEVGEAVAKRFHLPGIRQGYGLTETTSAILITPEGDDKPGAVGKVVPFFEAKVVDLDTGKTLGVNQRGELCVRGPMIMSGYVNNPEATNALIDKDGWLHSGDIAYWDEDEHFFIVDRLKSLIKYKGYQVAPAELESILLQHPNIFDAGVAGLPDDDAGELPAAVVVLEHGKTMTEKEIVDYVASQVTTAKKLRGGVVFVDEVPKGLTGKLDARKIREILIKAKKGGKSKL
Follistatin (Homo sapiens), sequence (P19883 whole entry, looked up): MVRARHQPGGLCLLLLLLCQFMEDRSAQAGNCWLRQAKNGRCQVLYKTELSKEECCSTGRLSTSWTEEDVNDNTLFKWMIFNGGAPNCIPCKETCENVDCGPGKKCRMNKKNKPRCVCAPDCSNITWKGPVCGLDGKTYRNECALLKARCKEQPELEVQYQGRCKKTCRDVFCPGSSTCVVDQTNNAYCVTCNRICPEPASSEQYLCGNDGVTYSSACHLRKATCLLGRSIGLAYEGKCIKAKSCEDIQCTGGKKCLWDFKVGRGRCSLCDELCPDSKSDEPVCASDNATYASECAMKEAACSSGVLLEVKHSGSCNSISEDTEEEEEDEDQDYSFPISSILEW
Focal adhesion kinase 1 (Homo sapiens), sequence (Q05397 whole entry, looked up): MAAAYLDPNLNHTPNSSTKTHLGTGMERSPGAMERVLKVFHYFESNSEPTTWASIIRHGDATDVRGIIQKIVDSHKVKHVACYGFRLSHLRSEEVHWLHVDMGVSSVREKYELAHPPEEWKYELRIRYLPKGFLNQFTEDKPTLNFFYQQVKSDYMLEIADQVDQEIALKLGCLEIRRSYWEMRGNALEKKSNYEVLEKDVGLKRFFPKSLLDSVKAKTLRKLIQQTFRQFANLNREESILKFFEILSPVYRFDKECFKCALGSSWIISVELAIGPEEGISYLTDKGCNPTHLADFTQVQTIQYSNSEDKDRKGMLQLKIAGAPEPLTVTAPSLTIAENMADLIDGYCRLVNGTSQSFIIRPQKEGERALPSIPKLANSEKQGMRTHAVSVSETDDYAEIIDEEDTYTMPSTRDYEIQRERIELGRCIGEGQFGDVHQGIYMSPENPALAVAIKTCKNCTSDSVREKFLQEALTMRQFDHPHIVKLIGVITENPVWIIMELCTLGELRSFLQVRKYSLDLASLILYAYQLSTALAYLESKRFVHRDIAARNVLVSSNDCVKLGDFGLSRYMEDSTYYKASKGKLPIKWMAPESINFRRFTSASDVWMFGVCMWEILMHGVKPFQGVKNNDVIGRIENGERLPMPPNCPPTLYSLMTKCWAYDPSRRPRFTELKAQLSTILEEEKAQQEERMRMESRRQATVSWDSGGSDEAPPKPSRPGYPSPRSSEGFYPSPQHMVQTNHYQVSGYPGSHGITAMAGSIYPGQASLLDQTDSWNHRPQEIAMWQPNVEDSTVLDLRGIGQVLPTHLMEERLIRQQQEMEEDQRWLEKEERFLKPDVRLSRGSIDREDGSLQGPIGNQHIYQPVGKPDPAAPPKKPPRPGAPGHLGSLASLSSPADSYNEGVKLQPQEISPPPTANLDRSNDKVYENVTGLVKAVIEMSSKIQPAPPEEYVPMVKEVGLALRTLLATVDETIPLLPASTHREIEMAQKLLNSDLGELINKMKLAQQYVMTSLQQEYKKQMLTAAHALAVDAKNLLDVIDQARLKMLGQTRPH

Take `C=CCNC(=O)[C@H]1[C@@H]2C(=O)O[C@@H](c3ccccc3)[C@@H](c3ccccc3)N2[C@@H](c2ccc(O)cc2)[C@]12C(=O)Nc1ccc(C#CCCO)cc12`: the composite z-score in [1] was -0.0591; in assay [2], -0.338; in assay [3], 0.459; in [4], -0.297; in assay [5], 0.265; in assay [6], -0.869. Besides, the composite z-score with Lefty1 is 0.358; in [8] it was -0.48; in assay [10], -0.169; in assay [15], -0.374; in assay [16] it was -0.152; with Torsin-1A (Homo sapiens) [17] it was -0.944. The composite z-score in the assay with Torsin-1A (Homo sapiens) [18] was -0.187; in [19], 0.717. The z-score in assay [7] is 0.0152; in assay [9], 0.361 (inactive); in assay [11], 0.0368 (inactive); in assay [12], 0.722 (inactive); in [13] it was 0.452 (inactive); in assay [14] it was -0.67 (inactive).
Take `O=C(CS)NCCCCCNC(=O)[C@@H]1C[C@@H]2C(=O)NCC(=O)N2[C@@H]1c1cccc(OCCO)c1`: the composite z-score in assay [1] was 3.09; in assay [2], -0.0552; in assay [3], 1.8; in assay [4] it was 0.0984; in [5], 1.25; in assay [6], 0.817. Further, the composite z-score is 0.106 in the assay with Lefty1; 0.502 in assay [8]; 0.134 in assay [10]; -0.774 in assay [15]; 0.136 in [16]; 0.396 in the assay with Torsin-1A (Homo sapiens) [17]. For the same compound, the figures for the composite z-score (with Torsin-1A (Homo sapiens) [18]; in assay [19]) were -0.0657 and 1.77, respectively. For the same compound, the z-score in assay [7] is 1.12; in assay [9] it was -2.27 (inactive); in [11], -0.556 (inactive); in assay [12] it was -1.2 (inactive); in assay [13], -0.268 (inactive); in [14], 0.0712 (inactive).
`COc1ccc(-c2cc3c(c(Cc4ccccc4)n2)[Si](C(C)C)(C(C)C)OC3)cn1`: the composite z-score in assay [1] was -0.356; in assay [2], -0.875; in assay [3] it was -0.0985; in [4], -0.827; in assay [5], -0.108; in assay [6], -0.328. In addition, the composite z-score was -0.0455 with Lefty1; -0.351 in assay [8]; -0.153 in assay [10]; -0.32 in [15]; -0.215 in [16]; -0.0113 with Torsin-1A (Homo sapiens) [17]. For the same compound, the composite z-score with Torsin-1A (Homo sapiens) [18] was -0.729; in assay [19], -0.093. In addition, the z-score in assay [7] is -0.687; in [9], 0.892 (inactive); in assay [11] it was -1.03 (inactive); in assay [12], 0.2 (inactive); in [13], -0.141 (inactive); in [14], 0.877 (inactive).
Consider `COc1ccc(CCNC(=O)[C@@]2(C)c3ccccc3C(=O)N(c3ccc(C)cn3)[C@H]2c2ccc(CO)cc2)cc1`, for which the composite z-score in assay [1] was -0.463; in assay [2] it was -0.0172; in assay [3], -0.284; in assay [4], -1.95; in assay [5], -0.298; in [6] it was -1.09. In addition, the composite z-score is -0.601 with Lefty1; -0.902 in assay [8]; -0.49 in assay [10]; -0.712 in assay [15]; -0.183 in [16]; -2.16 with Torsin-1A (Homo sapiens) [17]. Besides, the composite z-score is -1.44 in the assay with Torsin-1A (Homo sapiens) [18] and -0.797 in assay [19]. In addition, the z-score is 0.14 in assay [7]; 1.14 (inactive) in assay [9]; -0.998 (inactive) in assay [11]; -0.604 (inactive) in [12]; -0.0888 (inactive) in assay [13]; -0.371 (inactive) in [14].
On to `CO[C@H]1O[C@H](CO)[C@@H](OC(=O)Nc2ccc(Oc3ccccc3)cc2)[C@H](OC(=O)Nc2ccc3c(c2)OCO3)[C@@H]1OC(=O)Nc1ccc2c(c1)OCO2`, for which the composite z-score stood at 1.83 in [1]; 1.24 in assay [2]; 0.653 in assay [3]; 0.85 in assay [4]; 1.28 in [5]; 1.2 in [6]. For the same compound, the composite z-score in the assay on Lefty1 was found to be 0.423; in assay [8], 0.779; in [10] it was 1.31; in assay [15], 0.894; in [16] it was 0.415; with Torsin-1A (Homo sapiens) [17], 0.626. Moreover, the composite z-score turned out to be 1.58 with Torsin-1A (Homo sapiens) [18] and 1.66 in assay [19]. For the same compound, the z-score was -0.216 in assay [7]; -5.16 (inactive) in assay [9]; -2.74 (inactive) in assay [11]; -0.168 (inactive) in assay [12]; 0.502 (inactive) in assay [13]; -0.917 (inactive) in [14].
